From PubChem BioAssay come the findings set out here.

In test [1] the test system is Wnt5a (protein binding on small-molecule microarray). The experiment in a line: Wnt5a binders on small-molecule microarray, primary screen, biophysical, 635/667 nm fluorescence (AID 1142).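 Further: fluorescence read at 667 nm with signal to noise per printed feature.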 Conditions: 635 nm fluorescence, higher = more signal.
The nature of test [2]: cell viability in Huh7 cells, primary screen, cytotoxicity control for HCV replication inhibitor project, CellTiter-Glo luminescence, basal, 48 h (AID 1143).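 Further: Huh7 hepatoma cells carrying a hepatitis C replication reporter with no stimulus; test concentration not given here.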 The conditions noted are these: Huh7 HCV replicon, higher = more signal, called active from +8 up or from −8 down.
A short description of test [3]: P. aeruginosa biofilm formation inhibitors, primary screen, PAO1 strain, BacTiter-Glo luminescence, LB-PBS (AID 1144). Conditions: 12 h, higher = more signal.
The nature of test [4]: CREB reporter modulators without forskolin, primary screen, cell-based, PC12, CRE-LacZ reporter, unstimulated (AID 1145). Conditions: no forskolin, luminescence, 4.5 h, higher = more signal, called active from +8 up or from −8 down.
The nature of test [5]: CREB reporter modulators under forskolin, primary screen, cell-based, PC12, CRE-LacZ reporter, forskolin-stimulated (AID 1146).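 Further: PC12 cells with 6xCRE LacZ reporter stimulated by forskolin 10 µM; beta-galactosidase reporter signal reflecting CREB driven transcription.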 Conditions: luminescence, 4.5 h, higher = more signal, called active from +8 up or from −8 down.
Test [6] deals with Streptavidin (Streptomyces avidinii) (UniProt P22629). The experiment in a line: streptavidin binders on small-molecule microarray, primary screen, artefact control for SMM compound annotation, biophysical, 635/667 nm fluorescence (AID 1147).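 Further: signal reflects streptavidin binding to arrayed compounds as a control protein.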 Conditions: streptavidin binding, higher = more signal.
Test [7] in a line: small-molecule binders of probe aInhba, primary screen, biochemical, small-molecule microarray, 635/667 nm fluorescence (AID 1148).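 Further: score merges 667nm spot fluorescence with signal-to-noise for antibody binding to printed compounds.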 Conditions: higher = more signal.
Test [8] has as its target Torsin-1A (Homo sapiens) (UniProt O14656). The experiment in a line: torsin A binders from cell lysate, primary screen, small-molecule microarray, wild-type, 635/667 nm (AID 1149). Conditions: COS7 hTOR1A-WT lysate, 635 nm fluorescence, higher = more signal.
Test [9] has the same target. The experiment in a line: small-molecule binders of mutant TOR1A in lysate, primary screen, cell lysate, small-molecule microarray, COS7 lysate, 635/667 nm fluorescence (AID 1150).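 Further: score pools 667 nm emission and signal to noise measuring lysate protein binding.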 The conditions noted are these: COS7 hTOR1A mutant lysate, 635 nm fluorescence, higher = more signal.
Test [10] relates to Sonic hedgehog protein (Shh). The experiment in a line: small-molecule binders of Shh protein, primary screen, biochemical, small-molecule microarray, 635/667 nm fluorescence (AID 1151).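 Further: Shh protein binding to compounds spotted on small-molecule microarray slides; score combines spot fluorescence intensity with signal-to-noise across triplicate slides.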 Conditions: small-molecule microarray binding, 635 nm fluorescence; higher = more signal.

Each structure is given as a SMILES string. The source made the active and inactive calls. Unless noted, how the calls were made is not given here.

Streptavidin (Streptomyces avidinii), sequence (P22629 whole entry, looked up): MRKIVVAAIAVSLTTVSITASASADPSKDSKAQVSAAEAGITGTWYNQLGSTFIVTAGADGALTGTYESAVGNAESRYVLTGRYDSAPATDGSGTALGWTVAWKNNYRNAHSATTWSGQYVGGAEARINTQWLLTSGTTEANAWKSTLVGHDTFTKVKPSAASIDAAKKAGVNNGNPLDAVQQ
Torsin-1A (Homo sapiens), sequence (O14656 whole entry, looked up): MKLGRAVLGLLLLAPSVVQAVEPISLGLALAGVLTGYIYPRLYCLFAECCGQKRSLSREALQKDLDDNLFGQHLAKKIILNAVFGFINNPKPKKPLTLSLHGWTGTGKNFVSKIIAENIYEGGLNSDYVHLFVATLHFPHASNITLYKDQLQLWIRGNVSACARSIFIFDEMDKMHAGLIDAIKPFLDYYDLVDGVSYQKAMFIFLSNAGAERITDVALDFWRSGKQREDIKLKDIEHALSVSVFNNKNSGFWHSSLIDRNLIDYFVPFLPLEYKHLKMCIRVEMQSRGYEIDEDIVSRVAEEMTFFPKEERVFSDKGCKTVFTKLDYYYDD

Consider `O=C1O[C@H](c2ccccc2)[C@H](c2ccccc2)N2[C@H]1[C@@H](C(=O)O)[C@]1(C(=O)Nc3ccc(C#CCCO)cc31)[C@H]2c1ccc(OCCO)cc1`, for which the composite z-score in [1] was 0.48; in [6], 0.468; in test [7], 0.0082; with Torsin-1A (Homo sapiens) [8], 0.865; in the test with Torsin-1A (Homo sapiens) [9], 1.08; in [10], 0.314. The z-score was -0.33 (inactive) in [2], 0.982 (inactive) in test [3], 1.17 (inactive) in test [4] and 0.147 (inactive) in [5].
Regarding `CCOC(=O)C[C@H]1[C@H](OC(=O)Cc2ccc3c(c2)OCO3)[C@@H](NC(=O)Cc2ccc(OC)cc2)c2cc(OCCCO)ccc2N1C(=O)Cc1ccc(OC)cc1`, the composite z-score in [1] was -0.31; in [6], 0.699; in [7], -0.154; in the test with Torsin-1A (Homo sapiens) [8], 0.142; with Torsin-1A (Homo sapiens) [9] it was 0.209; in test [10], 0.106. Further, the z-score in [2] was -0.972 (inactive); in test [3], -0.805 (inactive); in test [4] it was 1.52 (inactive); in test [5], -0.0811 (inactive).
In the case of `COc1ccc([Si](C)(C)[C@@H]2[C@@H](CC(=O)N(CCO)Cc3ccccc3)O[C@]3(C(=O)N(Cc4ccc(N5C(=O)c6cccc7cccc5c67)cc4)c4ccccc43)[C@H]2C)cc1`, the composite z-score in [1] was 0.0547; in test [6], 0.22; in test [7] it was -0.0112; with Torsin-1A (Homo sapiens) [8], 0.37; in the test with Torsin-1A (Homo sapiens) [9], 0.0705; in test [10] it was 1.8. The z-score was -4.28 (inactive) in test [2], -0.298 (inactive) in test [3], 0.12 (inactive) in test [4] and -0.204 (inactive) in [5].
Take `COC(=O)[C@@]1(Cc2ccc(OC)cc2)[C@H]2c3cc(C(=O)N4CCCC4)n(Cc4c(CO)[nH]cc(C)c4=O)c3C[C@H]2CN1C(=O)c1ccccc1`: the composite z-score in test [1] was 0.702; in test [6], 1.51; in [7], 0.0569; in the test with Torsin-1A (Homo sapiens) [8], 0.272; in the test with Torsin-1A (Homo sapiens) [9], 1.25; in test [10], -0.65. The z-score in test [2] is -1.1 (inactive); in test [3], -0.101 (inactive); in test [4] it was 0.37 (inactive); in test [5] it was 1.41 (inactive).
As to `NC(=O)N1C(=O)C2C(C1=O)C1C=C(CCCO)C2C(C2CC2)N1Cc1sc2ccccc2c1Cl` (stereo not given), the composite z-score in test [1] was 0.588; in test [6], 0.526; in [7] it was -0.0371; with Torsin-1A (Homo sapiens) [8] it was 0.842; with Torsin-1A (Homo sapiens) [9], 0.82; in test [10] it was 0.726. Besides, the z-score is -0.205 (inactive) in test [2], 0.0825 (inactive) in test [3], 0.261 (inactive) in test [4] and -0.654 (inactive) in [5].
Consider `CC(C)C(=C=CC[C@H](O)c1ccccc1OCCO)C[C@H](O)c1cc(Cl)cc(Cl)c1O`, for which the composite z-score was 0.192 in test [1]; 0.855 in test [6]; 0.0966 in test [7]; 0.786 with Torsin-1A (Homo sapiens) [8]; 1.06 in the test with Torsin-1A (Homo sapiens) [9]; 1.85 in test [10]. Also, the z-score in test [2] is -0.825 (inactive); in [3] it was -0.328 (inactive); in test [4], 14.6 (active); in [5] it was 1.59 (inactive).
In the case of `O=C(N1CCOCC1)[C@@]1(Cc2ccccc2)COC(c2ccc(OCCCO)cc2)=N1`, the composite z-score in test [1] was 0.242; in test [6] it was 0.647; in test [7], 0.0422; with Torsin-1A (Homo sapiens) [8] it was 0.315; with Torsin-1A (Homo sapiens) [9], 1.02; in test [10], -1.05. Moreover, the z-score was -5.19 (inactive) in test [2], -0.446 (inactive) in [3], 0.484 (inactive) in test [4] and -2.35 (inactive) in [5].
As to `O=C1O[C@@H](c2ccccc2)[C@@H](c2ccccc2)N2[C@@H](c3ccc(OCCO)cc3)[C@]3(C(=O)Nc4ccc(C#CC5(O)CCCCCC5)cc43)[C@@H](C(=O)O)[C@H]12`, the composite z-score is 0.213 in test [1]; 0.351 in test [6]; -0.0695 in test [7]; 0.562 with Torsin-1A (Homo sapiens) [8]; 0.695 in the test with Torsin-1A (Homo sapiens) [9]; 0.633 in test [10]. Also, the z-score in test [2] is -0.72 (inactive); in test [3], -0.448 (inactive); in test [4] it was -0.0246 (inactive); in test [5] it was 0.371 (inactive).
For `CCCN1C(=O)[C@]2(CCC(=O)OC(C)(C)C)N=C(c3ccc(OCCCO)cc3)O[C@@H]2c2ccccc21`, the composite z-score is 0.456 in test [1]; -0.374 in [6]; 0.173 in test [7]; 1.51 in the test with Torsin-1A (Homo sapiens) [8]; 0.111 in the test with Torsin-1A (Homo sapiens) [9]; 1.7 in test [10]. For the same compound, the z-score in test [2] was -4.35 (inactive); in test [3] it was -0.543 (inactive); in [4], 0.512 (inactive); in [5] it was -1.44 (inactive).
As for `NCCCCCCNC(=O)[C@@H]1C[C@@H]2C(=O)N3CCC[C@H]3C(=O)N2[C@@H]1c1cccc(OCCO)c1`, the composite z-score in test [1] was 0.587; in [6], 0.56; in test [7], -0.024; in the test with Torsin-1A (Homo sapiens) [8], 2.21; in the test with Torsin-1A (Homo sapiens) [9], 1.07; in [10], 0.513. The z-score in test [2] was -0.182 (inactive); in [3], 0.884 (inactive); in test [4], -0.386 (inactive); in test [5], -1.43 (inactive).
For `COCC(=C=CC[C@H](O)c1ccccc1OCCO)C[C@H](O)COCc1ccccc1`, the composite z-score amounted to 1.16 in [1]; 0.259 in [6]; 0.0541 in [7]; 1.29 in the test with Torsin-1A (Homo sapiens) [8]; 1.13 with Torsin-1A (Homo sapiens) [9]; 1.73 in test [10]. Also, the z-score was -0.729 (inactive) in test [2], 1.27 (inactive) in [3], 5.1 (inactive) in test [4] and 0.497 (inactive) in test [5].
On to `CN(C)CCCCNC(=O)[C@H]1C[C@H]2C(=O)N3CCC[C@H]3C(=O)N2[C@H]1c1cccc(OCCO)c1`, for which the composite z-score in test [1] was -0.202; in [6], 1.89; in [7], -0.0403; with Torsin-1A (Homo sapiens) [8] it was -0.107; in the test with Torsin-1A (Homo sapiens) [9], 0.98; in [10], 1.17. Further, the z-score was 0.196 (inactive) in [2], -1.17 (inactive) in test [3], 0.0043 (inactive) in test [4] and -0.258 (inactive) in test [5].
In the case of `CCCCC(O)C1C=CC2C(=O)N(c3ccccc3)C(=O)C2N1Nc1ccc([N+](=O)[O-])cc1` (stereo not given), the composite z-score in test [1] was 0.044; in test [6], 0.736; in test [7], 0.215; with Torsin-1A (Homo sapiens) [8], 0.47; in the test with Torsin-1A (Homo sapiens) [9], 0.482; in test [10], -0.61. Moreover, the z-score was -3.32 (inactive) in test [2], -2.08 (inactive) in [3], -0.219 (inactive) in [4] and -0.176 (inactive) in [5].
With `NC(=O)NCC#Cc1ccc2c(c1)[C@]1(C(=O)N2)[C@H](c2ccc(OCCO)cc2)N2[C@H](c3ccccc3)[C@H](c3ccccc3)OC(=O)[C@H]2[C@@H]1C(=O)O`, the composite z-score was -0.129 in [1]; -0.204 in [6]; -0.128 in test [7]; -0.101 with Torsin-1A (Homo sapiens) [8]; 0.141 with Torsin-1A (Homo sapiens) [9]; -0.501 in test [10]. Further, the z-score in test [2] was -4.1 (inactive); in test [3] it was -0.626 (inactive); in [4], 0.155 (inactive); in test [5], -0.719 (inactive).
